Inhibition data for 86 molecules are collected here from PubChem BioAssay AID1645855 (Buhrlage Lab, Dana-Farber Cancer Institute and Novartis …, 2021).

The campaign covered roughly 47,000 compounds. About 3,100 (6.6%) were called active. Only a selection was taken, and actives are over-represented in it overall. A number with no mark means an inactive call. Cut-off read from the data, not from the text of the source: active = inhibition above about 30%; inactive = the rest.

The target in this test is Ubiquitin carboxyl-terminal hydrolase 17-like protein 5 (Homo sapiens) (UniProt A8MUK1). The experiment in a line: blocks human USP17 ubiquitin-rhodamine cleavage (AID 1645855). As to conditions: purified USP17, Ub-rhodamine cleavage fluorescence, 3 h; at 50 µM; hits give high values.
Ubiquitin carboxyl-terminal hydrolase 17-like protein 5 (Homo sapiens), sequence (A8MUK1 whole entry, looked up): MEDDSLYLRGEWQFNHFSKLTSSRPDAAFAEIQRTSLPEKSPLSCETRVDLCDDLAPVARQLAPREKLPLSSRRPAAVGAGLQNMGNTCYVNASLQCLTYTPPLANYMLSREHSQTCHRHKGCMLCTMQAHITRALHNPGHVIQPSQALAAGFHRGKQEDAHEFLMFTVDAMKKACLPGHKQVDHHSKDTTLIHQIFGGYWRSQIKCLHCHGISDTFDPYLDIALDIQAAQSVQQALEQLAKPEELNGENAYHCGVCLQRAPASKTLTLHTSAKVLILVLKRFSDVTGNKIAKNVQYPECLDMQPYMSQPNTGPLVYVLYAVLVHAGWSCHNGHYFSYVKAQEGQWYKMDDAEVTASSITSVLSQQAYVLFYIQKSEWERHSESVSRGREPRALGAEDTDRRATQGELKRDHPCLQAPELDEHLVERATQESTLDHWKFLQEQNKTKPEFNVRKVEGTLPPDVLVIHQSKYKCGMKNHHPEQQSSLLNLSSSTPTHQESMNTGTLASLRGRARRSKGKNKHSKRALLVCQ
As a reminder, the inhibition is the change of the read-out against control, counted positive when it falls. `Cc1ccccc1-c1nc(-c2cn(CC(=O)Nc3ccccc3)cn2)no1`: the inhibition was 10%.

On to `O=C(c1sc(N2CCCCC2)nc1-c1ccccc1)c1c[nH]c2ccccc12`, for which the inhibition is -31.2%.

Take `COc1ccc2ncc(S(=O)(=O)c3ccccc3)c(N3CCOCC3)c2c1`: the inhibition was -6.05%.

`COc1nc(OC)nc(N2CCC(c3nc(C)cc(-c4ncc[nH]4)n3)CC2)n1`: the inhibition is -10.1%.

For the molecule `Cc1cccc(C2=NC3(CCN(CC(=O)Nc4ccccc4C)CC3)NC2=O)c1`, the inhibition is -42.3%.

Take `O=S(Cc1cc(Sc2ccccc2)nc(-c2ccccn2)n1)c1ccc(Cl)cc1` (stereo unspecified): the inhibition was -9.57%.

In the case of `O=C(Cn1c(-c2nc(-c3ccc(F)cc3)no2)cccc1=O)N1CCCC1`, the inhibition was 33% (active).

Consider `Cc1ocnc1C(=O)N[C@@H]1C[C@@H](Oc2ccccc2)[C@H](O)[C@H]1N1CCOCC1`, for which the inhibition was 9.29%.

On to `c1ccc(-c2nc3c4ccccc4nc(NC4CCCC4)n3n2)cc1`, for which the inhibition is -4.03%.

As to `CC(=O)Nc1ccc(-n2cnc(C(=O)N3CCN(c4ccc(C)cc4)CC3)c2)nc1`, the inhibition is 13.8%.

Turning to `COc1ccccc1NC(=O)N1CCN(Cc2nc3ccccc3o2)CC1`, the inhibition was -4.24%.

In the case of `CCCOc1ccc(-c2csc3ncn(CCc4ccccc4)c(=O)c23)cc1`, the inhibition is 13.1%.

With `Cc1nc(-c2cccc(S(=O)(=O)Nc3ccccc3C)c2)no1`, the inhibition is -1.13%.

Take `Cc1noc(-c2cccn(Cc3cc(F)ccc3F)c2=O)n1`: the inhibition was 5.57%.

Consider `O=C(c1ccc(N2CCCC2)nn1)N1CCN(c2ccccn2)CC1`, for which the inhibition is -6.98%.

As for `COc1ccc(CNC(=O)CSc2nnc3c4ccccc4nc(-c4ccco4)n23)cc1`, the inhibition was -17%.

`N#Cc1ccc(-c2csc(COc3ccccc3Cl)n2)cc1`: the inhibition was 35% (active).

In the case of `O=C(Cc1cccc(F)c1)NC1(c2nc(C3CC3)no2)CCCCC1`, the inhibition was 5.03%.

For `O=C(Cn1c(=O)n(Cc2ccc3c(c2)OCO3)c(=O)c2ccccc21)NCc1ccco1`, the inhibition is 23%.

Turning to `O=S(=O)(Nc1cccc(O)c1)c1ccc2oc3ccc(S(=O)(=O)Nc4cccc(O)c4)cc3c2c1`, the inhibition is 39.1% (active).

As for `CC(C)c1ccc(S(=O)(=O)N[C@H](C)C(=O)NCc2cscn2)cc1`, the inhibition is 6.37%.

Take `Cc1cc(N2CCCC2)ccc1CN1CCCC(c2nnc3n2CCNCC3)C1` (stereo unspecified): the inhibition was -63.9%.

For `c1ccc(Nc2cc(CC3CCN(Cc4cnc[nH]4)CC3)ncn2)nc1`, the inhibition was -12.1%.

Regarding `COc1ccc(C2=Nc3ncnn3C2=NCc2ccc(F)cc2)cc1OC`, the inhibition was -4%.

For the molecule `O=C(Nc1nc(-c2ccc3c(c2)CCN3C(=O)c2ccccc2F)cs1)c1cccnc1`, the inhibition was 77.7% (active).

In the case of `O=C(NCC1CC1)c1nc(-c2ccc3[nH]ccc3c2)no1`, the inhibition was -9.5%.

For the molecule `CC(C)C(=O)Oc1cn(CCCN2CCCC2=O)c2nc(C(C)C)n3c4ccccc4nc3c12`, the inhibition is -84.6%.

Take `CC1=C(C(=O)Nc2ccccc2)C(c2ccc(OCc3c(Cl)cccc3Cl)cc2)n2ncnc2N1` (stereo unspecified): the inhibition is 69.4% (active).

As to `COc1ccc(C2C3=C(CC(c4ccc(Cl)cc4)CC3=O)Nc3ccccc3N2C(=O)c2ccc(Cl)c(Cl)c2)cc1` (stereo unspecified), the inhibition was -7.25%.

In the case of `O=C(O)COCC(=O)Nc1scc2c1c(=O)oc1ccccc12`, the inhibition was 15.1%.

Turning to `CC(O)CNc1ncnc2c1oc1nc(C(C)C)c3c(c12)CCC3` (stereo unspecified), the inhibition is 3.5%.

In the case of `Cc1cc(=O)n(CC(=O)Nc2ccc(F)cc2C)c(N2CCCC2)n1`, the inhibition is 16.9%.

Consider `Cc1cccc(-n2cc(-c3ccccc3)c3c(N(C)C)ncnc32)c1`, for which the inhibition is 2.77%.

On to `O=C(C1CCc2nc(N3CCOCC3)ncc2C1)N1CCCCCC1` (stereo unspecified), for which the inhibition is -6.44%.

Turning to `Cc1ccc(CNC(=O)CCNc2cc(C)nc3nc(-c4cccnc4)nn23)cc1`, the inhibition was 6.35%.

Consider `CCC(C(=O)Nc1ccc(-c2cn3cccnc3n2)cc1)c1ccccc1` (stereo unspecified), for which the inhibition is 45.8% (active).

As to `CCOC(=O)c1[nH]c2cc(OC)c(OC)cc2c1NC(=O)c1cc2cccc(OC)c2o1`, the inhibition was -23.6%.

With `CN(C)C(=O)C1CN(Cc2cccc(C#N)c2)Cc2ccnn2C1` (stereo unspecified), the inhibition was -3.45%.

Turning to `Cc1nnc(N2CCN(C(c3ccccc3)c3ccccc3)CC2)[nH]c1=O`, the inhibition is -0.696%.

As for `CCOC(=O)c1c(S(=O)(=O)NCC(=O)Nc2ccc(C)cc2)c(C)n(C)c1C`, the inhibition was -20.2%.

In the case of `CCc1cc(C2CCCN2S(=O)(=O)c2ccc(C(C)C)cc2)on1` (stereo unspecified), the inhibition was 9.48%.

As for `O=C(OCc1ccccc1F)c1cc(-c2ccccc2)nc2ccccc12`, the inhibition is 7.27%.

In the case of `CCCc1cc(=O)oc2cc(OCC(=O)NCc3ccc(OC)cc3)ccc12`, the inhibition is 30.6% (active).

Take `CCN(CC)c1ccc(NC(=O)Nc2ccc(OCc3ccccc3)cc2)cc1`: the inhibition was 7.88%.

For the molecule `COCCN(CCOC)S(=O)(=O)c1ccc(C(=O)Nc2sccc2C(N)=O)cc1`, the inhibition was 7.55%.

In the case of `Cc1ccc(CNc2nnc(-c3nnc(C)o3)c3ccccc23)cc1`, the inhibition was 3.95%.

As for `O=C(c1cccnc1)N1CCC(c2cccc(Cc3ccccc3Cl)n2)CC1`, the inhibition is -11.1%.

As for `O=C(CC(NCc1cccnc1)C(=O)O)Nc1ccccc1` (stereo unspecified), the inhibition is 6.61%.

`CC(CCc1ccccc1)NC(=O)/C=C/c1cccc([N+](=O)[O-])c1` (stereo unspecified): the inhibition was 6.91%.

Turning to `O=c1[nH]c(-c2ccncc2)nc2c1CCN(Cc1cn[nH]c1-c1ccc(Cl)cc1)C2`, the inhibition is -0.0464%.

As for `O=C(Nc1ccc2oc(-c3ccccc3)nc2c1)c1cccc(-n2cnnc2)n1`, the inhibition was -0.426%.

`COC(=O)c1sc(-c2ccccc2)cc1NC(=O)c1ccc(C)cc1`: the inhibition was 8.72%.

Consider `CN(c1ccccc1)c1nc(=O)n(CC(=O)Nc2ccc3c(c2)OCCO3)c2ccccc12`, for which the inhibition is 54% (active).

As to `CCCCn1c(=O)[nH]c2cc(-c3nc(-c4ccccn4)no3)ccc2c1=O`, the inhibition was -20.4%.

Turning to `O=C(Nc1nc2ccc(S(=O)(=O)N3CCOCC3)cc2s1)c1cc2ccccc2oc1=O`, the inhibition is 34.2% (active).

On to `Cc1nnc2n1CC(c1cccc(NC(=O)Cn3ccnc3C(C)C)c1)CC2` (stereo unspecified), for which the inhibition is 3.88%.

As for `CC(C)Oc1ccc(CNC(=O)C2CCCN(c3ccc(N4CCOCC4)nn3)C2)cc1` (stereo unspecified), the inhibition is -6.08%.

For `Cc1nc(-c2ccc(C(=O)NCc3ccc4c(c3)OCO4)cc2)cs1`, the inhibition is 29.5%.

With `Cn1cc(-c2nc(C(=O)Nc3ccc(F)cc3)cs2)c2cccnc21`, the inhibition is 59.4% (active).

Take `CC(C)NC(=O)N1CCCN(C2CCN(Cc3ccccc3)C2=O)CC1` (stereo unspecified): the inhibition is -36.9%.

As for `COc1cccc(C(=O)N2CCC(c3nc4ccncc4n3C)C2)c1` (stereo unspecified), the inhibition was 10%.

With `Cc1noc(C)c1CC(=O)N1CCN(c2ccccc2F)CC1`, the inhibition was 20.5%.

With `COc1ccc(-c2nc(-c3cccs3)no2)cc1OC`, the inhibition is -2.65%.

`Cc1ccccc1NC(=O)Cc1csc2nc(-c3ccc(F)cc3)cn12`: the inhibition is 86% (active).

With `COc1ccc(-c2noc(C3(c4ccccc4)CCOCC3)n2)cc1`, the inhibition was 19.3%.

For `Cn1c(=O)c2c(SCC(=O)N3CCC(Cc4ccccc4)CC3)nc(-c3cccs3)nc2n(C)c1=O`, the inhibition is 2.08%.

`CC(=O)c1ccc(N2CCN(C(=O)c3ccc4noc(-c5ccccc5)c4c3)CC2)cc1`: the inhibition is -0.00315%.

With `O=c1ccc(-c2nc(-c3cnccn3)no2)cn1Cc1ccccc1C(F)(F)F`, the inhibition is 7.06%.

For `COc1ccc(-c2[nH]c3ccccc3c2SCCNC(=O)c2ccc(S(=O)(=O)N3CCOCC3)cc2)cc1`, the inhibition was 56.7% (active).

As for `O=C(Cc1c(Cl)cccc1Cl)NCc1cccc(C(F)(F)F)c1`, the inhibition was 34.4% (active).

For the molecule `CN(CCc1ccccc1)c1nccc(N2CCN(C(=O)c3csc(-c4cccnc4)n3)CC2)n1`, the inhibition is 19.2%.

As to `O=C1CCC(=O)N(O)CCCCCNC(=O)CCC(=O)N(O)CCCCCNC(=O)CCC(=O)N(O)CCCCCN1`, the inhibition is 23.5%.

`Cc1ccccc1CNC(=O)c1sc2ncnc(N3CCCC3)c2c1C`: the inhibition is -0.361%.

Regarding `O=C(COC(=O)c1ccc2[nH]c3c(c2c1)CCCC3)Nc1ccc(N2CCOCC2)cc1`, the inhibition was 31% (active).

For `CC(=O)N1c2ccc(S(=O)(=O)NCC3CCC(C(=O)Nc4cccnc4)CC3)cc2CC1C` (stereo unspecified), the inhibition was 0.344%.

In the case of `COc1cc(C2CC(=O)c3cnc(N4CCc5ccccc5C4)nc3C2)cc(OC)c1OC` (stereo unspecified), the inhibition is 7.46%.

Turning to `Cc1cccc(NC(=O)Cn2c(C)ncc(C(=O)NC3CCCC3)c2=O)c1C`, the inhibition was 2.77%.

`O=C(NCc1ccccc1)c1c(O)c2cnn(Cc3ccccc3)c2[nH]c1=O`: the inhibition was 33.7% (active).

For the molecule `CC1CCC(NC(=O)Cn2c(=O)[nH]c3ccccc3c2=O)CC1` (stereo unspecified), the inhibition is 41.5% (active).

With `Cn1nccc1-c1cccc(-c2noc(-c3ccoc3)n2)c1`, the inhibition was -3.53%.

In the case of `COc1ccc(C(=O)N2CC(=O)N(Cc3ccccc3)CC(O)C2)cc1` (stereo unspecified), the inhibition was -3.64%.

Turning to `Cc1ccc(CC(=O)N2CCN(C(=O)c3cc(-c4ccccn4)n[nH]3)CC2)cc1`, the inhibition was -21.8%.

As for `COc1ccc(OCC(=O)Nc2noc(-c3ccccc3)n2)cc1`, the inhibition is 23.8%.

As for `Cn1c(=O)n(CCCO)c(=O)c2c1nc1n2CCCN1c1ccccc1`, the inhibition is 9.32%.

In the case of `N#Cc1ccccc1OCC(=O)Nc1ccc(-c2cn3ccsc3n2)cc1`, the inhibition is 46.9% (active).

For the molecule `Cc1ccc(N2CC(c3nnc(NC(=O)CCCc4ccccc4)s3)CC2=O)cc1` (stereo unspecified), the inhibition is -6.98%.
